Reference: PubChem BioAssay (EPA / NIEHS)
Active and inactive are the calls of the source. How the source made its calls: active means hit-call score of the fitted dose curve at least 0.9, where 1 is the maximum; inactive means score below 0.9.

Tests used:
Conditions in all cases: mRNA level, 48 h; actives raise or lower the signal
[1] = read-out: Forkhead box O3 (FOXO3), FOXO3 (gene 2309); assay: LTEA_HepaRG_FOXO3: Life Technologies and Expression Analysis (LTEA) Assay for Forkhead box O3 (FOXO3) using HepaRG (AID 2283459)
How it was run: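 qRT-PCR readout of FOXO3 transcript, normalized to three housekeeping genes (ACTB, GAPDH, POLR2A); gain or loss fitted against 0.5% DMSO vehicle. HepaRG cells, 48 h chemical exposure, 8-point half-log series, top 100 uM.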

[2] = read-out: ABC Transporter (ABCB1), ABCB1 (gene 5243); assay: LTEA_HepaRG_ABCB1: Life Technologies and Expression Analysis (LTEA) Assay for ABC Transporter (ABCB1) using HepaRG (AID 2283460)
How it was run: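 HepaRG, 48 h exposure, 8-pt half-log series from 100 uM, 0.5% DMSO vehicle, duplicates. Readout: ABCB1 transcript by Fluidigm TaqMan qRT-PCR, housekeeping-normalized; bidirectional curve fit vs DMSO baseline.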

[3] = read-out: growth arrest and DNA damage 45 (GADD45B), GADD45B (gene 4616); assay: LTEA_HepaRG_GADD45B: Life Technologies and Expression Analysis (LTEA) Assay for growth arrest and DNA damage 45 (GADD45B) using HepaRG (AID 2283461)
How it was run: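 Transcript level quantified by Fluidigm TaqMan qRT-PCR with three housekeeping genes for normalization, analyzed for up- or down-regulation against 0.5% DMSO. HepaRG cultures dosed 48 h at eight half-log concentrations up to 100 uM, duplicates.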

[4] = read-out: ABC Transporter (ABCC3), ABCC3 (gene 8714); assay: LTEA_HepaRG_ABCC3: Life Technologies and Expression Analysis (LTEA) Assay for ABC Transporter (ABCC3) using HepaRG (AID 2283462)
How it was run: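 Transcript level by TaqMan qRT-PCR, normalised to three housekeeping genes, fitted in both directions relative to vehicle. Chemicals tested in duplicate at eight half-log concentrations up to 100 uM for 48 h on HepaRG cells (0.5% DMSO).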

[5] = read-out: ABC Transporter (ABCB11), ABCB11 (gene 8647); assay: LTEA_HepaRG_ABCB11: Life Technologies and Expression Analysis (LTEA) Assay for ABC Transporter (ABCB11) using HepaRG (AID 2283463)
How it was run: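 HepaRG, 48 h exposure, 8-pt half-log CRC top 100 uM, 0.5% DMSO vehicle, duplicates. Readout: TaqMan qRT-PCR of ABCB11 mRNA, housekeeping-normalized (ACTB/GAPDH/POLR2A). Bidirectional fit vs DMSO baseline.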

[6] = read-out: ABC Transporter (ABCC2), ABCC2 (gene 1244); assay: LTEA_HepaRG_ABCC2: Life Technologies and Expression Analysis (LTEA) Assay for ABC Transporter (ABCC2) using HepaRG (AID 2283464)
How it was run: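 Endpoint is ABCC2 transcript level from qRT-PCR, normalized to three housekeeping genes and fitted bidirectionally relative to DMSO. Human HepaRG cells received test chemical for 48 h at up to 100 uM (8 points, half-log steps, 0.5% DMSO), duplicate wells.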

[7] = read-out: Broad substrate specificity ATP-binding cassette transporter ABCG2 (Homo sapiens) (UniProt Q9UNQ0); assay: LTEA_HepaRG_ABCG2: Life Technologies and Expression Analysis (LTEA) Assay for ABC Transporter (ABCG2) using HepaRG (AID 2283465)
How it was run: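 HepaRG, 48 h exposure, 8-pt half-log series from 100 uM, 0.5% DMSO vehicle, duplicates. Readout: ABCG2 transcript by qRT-PCR (Fluidigm array), housekeeping-normalized; bidirectional curve fit relative to DMSO baseline.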

[8] = read-out: ATP-citrate lyase (ACLY), ACLY (gene 47); assay: LTEA_HepaRG_ACLY: Life Technologies and Expression Analysis (LTEA) Assay for ATP-citrate lyase (ACLY) using HepaRG (AID 2283466)
How it was run: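 qRT-PCR readout of ACLY transcript after 48 h chemical treatment of HepaRG cells; expression normalized to three housekeeping genes. Eight-point half-log series, highest 100 uM, 0.5% DMSO vehicle. Gain or loss fitted against DMSO baseline.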

[9] = read-out: Peroxisomal acyl-coenzyme A oxidase 1 (ACOX1) gene, ACOX1 (gene 51); assay: LTEA_HepaRG_ACOX1: Life Technologies and Expression Analysis (LTEA) Assay for Peroxisomal acyl-coenzyme A oxidase 1 (ACOX1) gene using HepaRG (AID 2283467)
How it was run: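 HepaRG, 48 h chemical exposure, 8-pt half-log series from 100 uM top, 0.5% DMSO vehicle, duplicates. Readout: ACOX1 mRNA by Fluidigm qRT-PCR, housekeeping-normalized; bidirectional fit vs DMSO baseline.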

[10] = read-out: Alkaline Phosphatase, Placental (ALPP) gene, ALPP (gene 250); assay: LTEA_HepaRG_ALPP: Life Technologies and Expression Analysis (LTEA) Assay for Alkaline Phosphatase, Placental (ALPP) gene using HepaRG (AID 2283468)
How it was run: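 ALPP transcript level, measured by qRT-PCR and normalized to three housekeeping genes (ACTB, GAPDH, POLR2A), after 48 h dosing of differentiated HepaRG in serum-free induction medium. Top concentration 100 uM with half-log dilutions (8 points, 0.5% DMSO, duplicates); bidirectional fitting relative to DMSO.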

[11] = read-out: Bcl-2 (BAD) gene, BAD (gene 572); assay: LTEA_HepaRG_BAD: Life Technologies and Expression Analysis (LTEA) Assay for Bcl-2 (BAD) gene using HepaRG (AID 2283469)
How it was run: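 HepaRG, 48 h exposure, 8-pt half-log curve from 100 uM in 0.5% DMSO, duplicates. Readout: TaqMan qRT-PCR for BAD mRNA, housekeeping-normalised (ACTB/GAPDH/POLR2A); gain or loss fitted against DMSO baseline.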

[12] = read-out: Bcl-2 (BAX) gene, BAX (gene 581); assay: LTEA_HepaRG_BAX: Life Technologies and Expression Analysis (LTEA) Assay for Bcl-2 (BAX) gene using HepaRG (AID 2283470)
How it was run: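 qRT-PCR read-out of BAX mRNA, normalized to three housekeeping genes, after 48 h chemical exposure of human HepaRG cells in serum-free induction medium; eight-point half-log series, top 100 uM, 0.5% DMSO vehicle; bidirectional fit versus DMSO.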

[13] = read-out: Alpha-fetoprotein (AFP) gene, AFP (gene 174); assay: LTEA_HepaRG_AFP: Life Technologies and Expression Analysis (LTEA) Assay for Alpha-fetoprotein (AFP) gene using HepaRG (AID 2283472)
How it was run: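 qRT-PCR (Fluidigm TaqMan) readout of AFP transcript, normalized to three housekeeping genes, fitted bidirectionally against 0.5% DMSO baseline. HepaRG cells received chemicals for 48 h in serum-free induction medium, top concentration 100 uM, half-log steps.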

[14] = read-out: BCL2L11 (gene 10018); assay: LTEA_HepaRG_BCL2L11: Life Technologies and Expression Analysis (LTEA) Assay for Bcl-2 (BCL2L11) gene using HepaRG (AID 2283473)
How it was run: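 BCL2L11 transcript levels are measured by Fluidigm qRT-PCR, normalized to three housekeeping genes. HepaRG cultures were plated 48 h, then treated 48 h with test chemical (top 100 uM, half-log, 0.5% DMSO vehicle); curves were fitted bidirectionally against DMSO.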

[15] = read-out: Apolipoprotein A-V (APOA5) gene, APOA5 (gene 116519); assay: LTEA_HepaRG_APOA5: Life Technologies and Expression Analysis (LTEA) Assay for Apolipoprotein A-V (APOA5) gene using HepaRG (AID 2283474)
How it was run: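 APOA5 transcript levels were quantified by qRT-PCR, normalized to three housekeeping genes, after 48 h chemical treatment of HepaRG cells (8 points, 100 uM maximum, half-log steps, 0.5% DMSO). Curves fitted in both directions against vehicle.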

[16] = read-out: Apoptosis regulator Bcl-2 (Homo sapiens) (UniProt P10415); assay: LTEA_HepaRG_BCL2: Life Technologies and Expression Analysis (LTEA) Assay for Bcl-2 gene using HepaRG (AID 2283475)
How it was run: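 qRT-PCR read-out (Fluidigm TaqMan) of BCL2 transcript, normalised to three housekeeping genes, after 48 h chemical exposure of HepaRG cells; 8-point half-log series, top 100 uM, 0.5% DMSO vehicle. Gain or loss of signal fitted relative to DMSO baseline.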

[17] = read-out: Bcl-2 (BID) gene, BID (gene 637); assay: LTEA_HepaRG_BID: Life Technologies and Expression Analysis (LTEA) Assay for Bcl-2 (BID) gene using HepaRG (AID 2283476)
How it was run: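 HepaRG, 48 h exposure, 8-pt half-log series, top 100 uM, 0.5% DMSO vehicle, duplicates. Readout: BID mRNA by TaqMan qRT-PCR; housekeeping-normalized; bidirectional curve fit vs DMSO baseline.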

[18] = read-out: Caspase-3 (Homo sapiens) (UniProt P42574); assay: LTEA_HepaRG_CASP3: Life Technologies and Expression Analysis (LTEA) Assay for cysteine-aspartic acid protease (CASP3) using HepaRG (AID 2283477)
How it was run: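 Expression of CASP3 was quantified by TaqMan qRT-PCR against three housekeeping genes (ACTB, GAPDH, POLR2A), bidirectionally versus 0.5% DMSO. HepaRG cultures received compounds in duplicate, top 100 uM with half-log steps, for 48 h in serum-free induction medium.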

[19] = read-out: Cytochrome P450 (CYP24A1), CYP24A1 (gene 1591); assay: LTEA_HepaRG_CYP24A1: Life Technologies and Expression Analysis (LTEA) Assay for Cytochrome P450 (CYP24A1) using HepaRG (AID 2283478)
How it was run: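 mRNA of CYP24A1 quantified by TaqMan qRT-PCR (ACTB/GAPDH/POLR2A normalization) after 48 h chemical exposure of HepaRG cells, top concentration 100 uM, half-log steps, 0.5% DMSO vehicle, duplicates. Curves fitted bidirectionally against DMSO baseline.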

[20] = read-out: adenosine kinase (ADK) gene, ADK (gene 132); assay: LTEA_HepaRG_ADK: Life Technologies and Expression Analysis (LTEA) Assay for adenosine kinase (ADK) gene using HepaRG (AID 2283471)
How it was run: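 Read-out is ADK transcript level measured by qRT-PCR and normalised to three housekeeping genes. Cells are human HepaRG, dosed for 48 h at up to 100 uM in 0.5% DMSO. Gain or loss of signal is fitted against DMSO controls.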

Measured: AC50

Chain of Apoptosis regulator Bcl-2 (Homo sapiens) (P10415 whole entry, looked up): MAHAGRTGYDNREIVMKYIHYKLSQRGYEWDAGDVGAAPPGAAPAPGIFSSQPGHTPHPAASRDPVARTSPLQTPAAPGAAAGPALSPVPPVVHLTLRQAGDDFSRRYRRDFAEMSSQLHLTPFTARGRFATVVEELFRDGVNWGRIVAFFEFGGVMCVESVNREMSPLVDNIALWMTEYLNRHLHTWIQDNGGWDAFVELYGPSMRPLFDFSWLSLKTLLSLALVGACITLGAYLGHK
Chain of Broad substrate specificity ATP-binding cassette transporter ABCG2 (Homo sapiens) (Q9UNQ0 whole entry, looked up): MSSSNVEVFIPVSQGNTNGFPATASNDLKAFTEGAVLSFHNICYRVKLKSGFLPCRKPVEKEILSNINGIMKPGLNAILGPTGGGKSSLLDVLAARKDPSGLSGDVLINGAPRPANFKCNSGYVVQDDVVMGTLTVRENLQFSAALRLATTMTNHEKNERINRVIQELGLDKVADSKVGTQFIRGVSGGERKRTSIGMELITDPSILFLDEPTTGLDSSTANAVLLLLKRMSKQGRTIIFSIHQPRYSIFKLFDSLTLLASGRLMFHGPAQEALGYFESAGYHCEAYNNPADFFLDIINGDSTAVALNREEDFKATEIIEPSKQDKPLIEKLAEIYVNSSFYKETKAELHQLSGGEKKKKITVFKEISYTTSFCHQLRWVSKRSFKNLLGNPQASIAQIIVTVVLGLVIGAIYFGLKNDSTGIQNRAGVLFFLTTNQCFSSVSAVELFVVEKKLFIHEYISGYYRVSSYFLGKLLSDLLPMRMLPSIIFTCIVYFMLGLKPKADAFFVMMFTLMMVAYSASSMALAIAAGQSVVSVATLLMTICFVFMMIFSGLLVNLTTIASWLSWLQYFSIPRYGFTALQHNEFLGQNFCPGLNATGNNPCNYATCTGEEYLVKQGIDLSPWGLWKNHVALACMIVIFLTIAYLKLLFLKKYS
Chain of Caspase-3 (Homo sapiens) (P42574 whole entry, looked up): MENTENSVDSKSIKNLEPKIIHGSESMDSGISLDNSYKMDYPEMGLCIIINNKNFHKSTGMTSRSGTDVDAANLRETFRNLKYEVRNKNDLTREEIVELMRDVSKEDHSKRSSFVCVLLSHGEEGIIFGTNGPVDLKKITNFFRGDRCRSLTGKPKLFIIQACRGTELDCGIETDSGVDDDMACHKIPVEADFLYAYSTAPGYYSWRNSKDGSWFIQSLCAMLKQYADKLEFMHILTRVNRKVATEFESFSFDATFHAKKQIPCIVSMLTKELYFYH

CC(C)(C)OOC(C)(C)C
inactive: [1] | [2] | [3] | [4] | [5] | [6] | [7] | [8] | [9] | [10] | [11] | [12] | [13] | [14] | [15] | [16] | [17] | [18] | [19]

CCCN(CCC)c1c([N+](=O)[O-])cc(C(C)C)cc1[N+](=O)[O-]
active: [2] 50 µM | [4] 0.246 µM | [6] 18.3 µM | [7] 18.1 µM | [8] 0.129 µM | [13] 50 µM | [14] 0.106 µM | [15] 0.123 µM | [17] 0.119 µM
inactive: [3] | [5] | [9] | [10] | [11] | [12] | [20] | [16] | [18] | [19]

CCCCN(CCCC)SN(C)C(=O)Oc1cccc2c1OC(C)(C)C2
active: [2] 23.2 µM
inactive: [3] | [4] | [5] | [6] | [7] | [8] | [9] | [10] | [11] | [12] | [13] | [14] | [15] | [16] | [17] | [18] | [19]

CCOS(=O)(=O)OCC
inactive: [2] | [3] | [4] | [5] | [6] | [7] | [8] | [9] | [10] | [11] | [12] | [13] | [14] | [15] | [16] | [17] | [18] | [19]

CCOc1ccc(C(C)(C)COCc2cccc(Oc3ccccc3)c2)cc1
inactive: [3] | [4] | [5] | [8] | [9] | [10] | [11] | [12] | [13] | [14] | [15] | [16] | [17] | [18] | [19]
active: [2] 8.69 µM | [6] 24.6 µM | [7] 2.64 µM
